The nature of experiment [1]: Wnt pathway potentiators raising nuclear beta-catenin – imaging, WNT3A-conditioned medium, mouse C2C12, NPC library, primary screen (AID 1117326; in the data active = nuclear beta-catenin stimulation mostly above about 4.2%, no sharp cut-off; inactive = mostly below about 10%; also: reference of the scale not given here). Conditions: stronger effect = higher value.
A short description of experiment [2]: stimulators of insulin release from INS-1E, primary screen, cell-based, 5 mM glucose, NPC library (AID 1117329;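 active = compound raises insulin release from rat beta cells at 5 mM glucose, no numeric limit stated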; also: reference of the scale not given here). Conditions: rat INS-1E insulin secretion, at 10 µM, stronger effect = higher value.
Experiment [3] in a line: growth inhibition of GSK3B-pretreated HCT116 cells – cell-based, CellTiter-Glo, 0.2 to 20 µM (AID 1117336). Conditions: HCT116 viability after GSK3B inhibitor, at 20 µM, stronger effect = higher value. On the technique in general: Cellular ATP, detected with luciferase, serves as a proxy for viable cell number.
Experiment [4] can be described thus: inhibition of endothelial tube formation, primary screen, imaging, VEGF stimulated, CD31 staining, tube area, NPC library (AID 1117340;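 active = compound that reduces growth-factor-driven endothelial tube area in a mixed cell culture, no cutoff stated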). To be noted: VEGF-stimulated ADSC/ECFC co-culture, at 10 µM, stronger effect = higher value.
A short description of experiment [5]: GLP1 release stimulators, primary, NCI-H716, NPC library (AID 1117341;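 active = compound raises GLP1 secretion from the human gut endocrine cells, with no numeric limit stated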; also: reference of the scale not given here). Conditions: NCI-H716 cells, at 10 µM, stronger effect = higher value.
Experiment [6] in a line: HCT116 colon cancer cell growth inhibition, primary screen, CellTiter-Glo luminescence, NPC library (AID 1117342;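 active = compounds that lower survival of HCT116 colon cancer cells in the luminescence readout, no numeric limit stated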). Conditions: at 20 µM (top of the series).
Experiment [7] in a line: reduced SW480 viability measured with CellTiter-Glo, NPC library, primary (AID 1117343;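 active = compounds that lower viability of the colon cancer cells in the luminescence readout, with no numeric limit stated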). To be noted: CellTiter-Glo luminescence; at 20 µM (top of the series).
Experiment [8] is described as follows: NPC library primary testing for decreased DLD-1 cell viability via CellTiter-Glo (AID 1117346;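 active = compounds that lower survival of DLD-1 colon cancer cells in the luminescence readout, no cutoff given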). To be noted: DLD-1 viability, CellTiter-Glo luminescence; at 20 µM (top of the series).

This is an account of results in PubChem BioAssay.

Values joined by “and” are separate entries in the source; they are usually repeats but may differ in a detail not shown here. Identical values can stand only once. The source holds several records for some structures; these can differ, active in one and inactive in another. Active and inactive are the calls of the source.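 The calls were made as follows, unless noted: active = compounds lowering colon cancer cell viability after pretreatment blocking the GSK3B kinase; inactive = the rest.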 Non-standard residues stand in square brackets, D forms with d. Residues, ends and D or L forms follow the SMILES beside them. pGlu = O=C1CC[C@@H](C(=O)O)N1

For `CCOc1ccc(C(=O)OCCN(CC)CC)cc1`, the nuclear beta-catenin stimulation in experiment [1] (at 10 µM) is -1% (inactive); in experiment [1] (stimulation, at 2 µM), -1.4%. Besides, the insulin secretion stimulation in experiment [2] is -0.6% (inactive). The viability decrease in experiment [3] is 6.1% (inactive). Also, the tube area decrease in experiment [4] is -2.2% (inactive). Moreover, the GLP1 secretion stimulation in experiment [5] is 1.9% (inactive). The inhibition of viability in experiment [6] was 43.8% (inactive). Further, the viability decrease (inhibition) is 20.4% (inactive) in experiment [7] and 8.4% (inactive) in experiment [8].

In the case of `CCCCNC(=O)NS(=O)(=O)c1ccc(N)cc1`, the nuclear beta-catenin stimulation in experiment [1] (at 10 µM) is 1.6% (inactive); in experiment [1] (stimulation, at 2 µM) it was 0.7%. For the same compound, the insulin secretion stimulation in experiment [2] is 0.4% (inactive). The viability decrease in experiment [3] was 2.75% (inactive). Also, the tube area decrease in experiment [4] was -10.5% (inactive). Further, the GLP1 secretion stimulation in experiment [5] is 1.9% (inactive). Moreover, the inhibition of viability in experiment [6] was 1.4% (inactive). The viability decrease (inhibition) is 27.3% (inactive) in experiment [7] and 8.7% (inactive) in experiment [8].

Turning to `Oc1ccc(Cl)cc1Sc1cc(Cl)ccc1O`, the nuclear beta-catenin stimulation is 4.4% (inactive) in experiment [1] (at 10 µM) and 0% in experiment [1] (stimulation, at 2 µM). For the same compound, the insulin secretion stimulation in experiment [2] was 4.5% (inactive). The viability decrease in experiment [3] was 100% (active). For the same compound, the tube area decrease in experiment [4] is 101% (active). Further, the GLP1 secretion stimulation in experiment [5] was 47.3% (active). Also, the inhibition of viability in experiment [6] was 102% (active). In addition, the viability decrease (inhibition) in experiment [7] is 122% (active); in experiment [8], 103% (active).

Consider `CCNC(=O)[C@@H]1CCCN1C(=O)[C@H](CCCN=C(N)N)NC(=O)[C@H](CC(C)C)NC(=O)CNC(=O)[C@H](Cc1ccc(O)cc1)NC(=O)[C@H](CO)NC(=O)[C@H](Cc1c[nH]c2ccccc12)NC(=O)[C@H](Cc1cnc[nH]1)NC(=O)[C@@H]1CCC(=O)N1` ([pGlu]HWSYGLRP-NHEt), for which the nuclear beta-catenin stimulation in experiment [1] (at 10 µM) was 0.5% (inactive); in experiment [1] (stimulation, at 2 µM) it was -0.6%. Besides, the insulin secretion stimulation in experiment [2] is -0.8% (inactive). Besides, the viability decrease in experiment [3] was 32.1% (inactive). The tube area decrease in experiment [4] is -2.8% (inactive). In addition, the GLP1 secretion stimulation in experiment [5] was -2.8% (inactive). Also, the inhibition of viability in experiment [6] was 33% (inactive). Moreover, the viability decrease (inhibition) is 25.1% (inactive) in experiment [7] and 29.7% (inactive) in experiment [8].

Turning to `O=C(O)CNC(=O)c1ccccc1I`, the nuclear beta-catenin stimulation in experiment [1] (at 10 µM) is -0.5% (inactive); in experiment [1] (stimulation, at 2 µM), 1.7%. The insulin secretion stimulation in experiment [2] was 0.3% (inactive). Moreover, in experiment [3], the viability decrease was 16% (inactive). Besides, in experiment [4], the tube area decrease is 5.3% (inactive). The GLP1 secretion stimulation in experiment [5] is 0.7% (inactive). Also, the inhibition of viability in experiment [6] was 4.1% (inactive). In addition, the viability decrease (inhibition) was 10.4% (inactive) in experiment [7] and -17.7% (inactive) in experiment [8].

Turning to `c1ccc(CNCCNCc2ccccc2)cc1`, the nuclear beta-catenin stimulation in experiment [1] (at 10 µM) was 4% (inactive); in experiment [1] (stimulation, at 2 µM), 4.4%. In addition, the insulin secretion stimulation in experiment [2] is 3.4% (inactive). Further, the viability decrease in experiment [3] was -31.8% (inactive). Also, in experiment [4], the tube area decrease was -24% (inactive). For the same compound, in experiment [5], the GLP1 secretion stimulation was 2.1% (inactive). Moreover, the inhibition of viability in experiment [6] was -6.83% (inactive). The viability decrease (inhibition) was 20% (inactive) in experiment [7] and -22.2% (inactive) in experiment [8].

Regarding `C[C@H](CCC(=O)O)[C@H]1CC[C@H]2[C@H]3[C@@H](CC[C@]12C)[C@@]1(C)CC[C@@H](O)C[C@H]1C[C@@H]3O`, the nuclear beta-catenin stimulation in experiment [1] (at 10 µM) is -1.6% (inactive); in experiment [1] (stimulation, at 2 µM), 0.2%. In experiment [2], the insulin secretion stimulation was 1% (inactive). Further, the viability decrease in experiment [3] was -8.5% (inactive). In experiment [4], the tube area decrease is -26.9% (inactive). For the same compound, the GLP1 secretion stimulation in experiment [5] is -1.3% (inactive). Moreover, the inhibition of viability in experiment [6] is 7.3% (inactive). The viability decrease (inhibition) is 6.1% (inactive) in experiment [7] and -6.8% (inactive) in experiment [8].

For `Clc1ccccc1-c1nc(-c2ccncc2)no1`, the nuclear beta-catenin stimulation in experiment [1] (at 10 µM) is -0.3% (inactive); in experiment [1] (stimulation, at 2 µM), 0.5%. Besides, the insulin secretion stimulation in experiment [2] was -2.3% (inactive). Also, in experiment [3], the viability decrease was 3.6% (inactive). In experiment [4], the tube area decrease was 23.5% (inactive). Moreover, the GLP1 secretion stimulation in experiment [5] is -2.9% (inactive). Moreover, the inhibition of viability in experiment [6] is 18.1% (inactive). Besides, the viability decrease (inhibition) in experiment [7] is 8.4% (inactive); in experiment [8] it was -2.9% (inactive).

On to `O=C(O)c1ccccc1S`, for which the nuclear beta-catenin stimulation in experiment [1] (at 10 µM) is 4.7% (inactive); in experiment [1] (stimulation, at 2 µM), -1.3%. In addition, in experiment [2], the insulin secretion stimulation was -0.1% (inactive). Moreover, in experiment [3], the viability decrease is 1% (inactive). Also, in experiment [4], the tube area decrease is 13.4% (inactive). In addition, in experiment [5], the GLP1 secretion stimulation is -1.4% (inactive). The inhibition of viability in experiment [6] is 2.1% (inactive). Besides, the viability decrease (inhibition) in experiment [7] was 31.6% (inactive); in experiment [8], -3.4% (inactive).

Turning to `CCCCCC(N)=O`, the nuclear beta-catenin stimulation is 1.3% (inactive) in experiment [1] (at 10 µM) and 2.1% in experiment [1] (stimulation, at 2 µM). Moreover, the insulin secretion stimulation in experiment [2] was -1.1% (inactive). Moreover, in experiment [3], the viability decrease is -27.2% (inactive). In experiment [4], the tube area decrease is 8.8% (inactive). Moreover, the GLP1 secretion stimulation in experiment [5] is 0.3% (inactive). Further, the inhibition of viability in experiment [6] is 2.8% (inactive). The viability decrease (inhibition) in experiment [7] is 44.1% (inactive); in experiment [8], -11.8% (inactive).

For the compound `CNC(=O)CN(CCN(CCN(CC(=O)[O-])CC(=O)NC)CC(=O)[O-])CC(=O)[O-].O.[Gd+3]`, the nuclear beta-catenin stimulation was 1.4% (inactive) in experiment [1] (at 10 µM) and -0.1% in experiment [1] (stimulation, at 2 µM). Further, in experiment [2], the insulin secretion stimulation was 0.2% (inactive). Moreover, the viability decrease in experiment [3] is 38.3% (inactive). Also, the tube area decrease in experiment [4] was 18.9% (inactive). Also, in experiment [5], the GLP1 secretion stimulation was -4.4% (inactive). Also, in experiment [6], the inhibition of viability was 25.4% (inactive). In addition, the values for the viability decrease (inhibition) in experiment [7] and in experiment [8] were 30.9% (inactive) and 3.8% (inactive), respectively.

As for `O=C(O)c1ccccn1`, the nuclear beta-catenin stimulation is 1.7% (inactive) in experiment [1] (at 10 µM) and 0.9% in experiment [1] (stimulation, at 2 µM). In addition, the insulin secretion stimulation in experiment [2] was -0.2% (inactive). Further, in experiment [3], the viability decrease was 31.1% (inactive). In experiment [4], the tube area decrease is -6.5% (inactive). In addition, the GLP1 secretion stimulation in experiment [5] was 1.3% (inactive). For the same compound, in experiment [6], the inhibition of viability is -1.6% (inactive). In addition, the results for the viability decrease (inhibition) in experiment [7] and in experiment [8] were 10.7% (inactive) and 22% (inactive), respectively.

As for `CC1CN(c2cc3c(cc2F)c(=O)c(C(=O)O)cn3-c2ccc(F)cc2F)CCN1` (centres undefined), the nuclear beta-catenin stimulation was -0.4% (inactive) in experiment [1] (at 10 µM) and 0% in experiment [1] (stimulation, at 2 µM). Moreover, the insulin secretion stimulation in experiment [2] is 2.1% (inactive). Further, the viability decrease in experiment [3] was 8.7% (inactive). In experiment [4], the tube area decrease was 5.5% (inactive). For the same compound, in experiment [5], the GLP1 secretion stimulation is -0.9% (inactive). For the same compound, the inhibition of viability in experiment [6] was 10.7% (inactive). Also, the viability decrease (inhibition) in experiment [7] was 16.6% (inactive); in experiment [8], -0.2% (inactive).

With `Cc1cc(O)c2ccccc2c1O`, the nuclear beta-catenin stimulation in experiment [1] (at 10 µM) is 53.2% (active) and 30.1% (inactive); in experiment [1] (stimulation, at 2 µM), 1.1% and -0.7%. Moreover, in experiment [2], the insulin secretion stimulation is 5% (inactive) and 0.4% (inactive). In experiment [3], the viability decrease was 101% (active) and 99.2% (active). In experiment [4], the tube area decrease was 74.4% (active) and 26.8% (inactive). In addition, the GLP1 secretion stimulation in experiment [5] is -6.3% (inactive) and -0.9% (inactive). For the same compound, in experiment [6], the inhibition of viability was 102% (active) and 99.5% (active). Further, the viability decrease (inhibition) was 142% (active) and 102% (active) in experiment [7]; 104% (active) and 101% (active) in experiment [8].

On to `CCCC(CCC)C(N)=O`, for which the nuclear beta-catenin stimulation in experiment [1] (at 10 µM) is -0.9% (inactive); in experiment [1] (stimulation, at 2 µM), -1%. Moreover, in experiment [2], the insulin secretion stimulation was 2% (inactive). Moreover, in experiment [3], the viability decrease was 1.8% (inactive). Moreover, the tube area decrease in experiment [4] is -17.7% (inactive). Moreover, in experiment [5], the GLP1 secretion stimulation is 16.4% (inactive). The inhibition of viability in experiment [6] was 16.3% (inactive). For the same compound, the viability decrease (inhibition) in experiment [7] is 25.7% (inactive); in experiment [8] it was 22.3% (inactive).

In the case of `CCOC(=O)[C@@H](N)CS`, the nuclear beta-catenin stimulation is -2% (inactive) in experiment [1] (at 10 µM) and -1% in experiment [1] (stimulation, at 2 µM). In addition, in experiment [2], the insulin secretion stimulation was 2.3% (inactive). Besides, the viability decrease in experiment [3] was -17.1% (inactive). Further, in experiment [4], the tube area decrease is 2.3% (inactive). The GLP1 secretion stimulation in experiment [5] is 21% (active). Moreover, the inhibition of viability in experiment [6] is -5.6% (inactive). The viability decrease (inhibition) in experiment [7] is 34.7% (inactive); in experiment [8], 4.2% (inactive).
